# In all, about 4,500 sequences were measured (“median log2 fold change of GCK-ALFA target abundance (FLAG IP / Myc IP barcode read proportion)”: median about 0.078, lowest 2% from about -0.6 on). This is one part of a sample in which the lowest values are shown more often than they occur.
# B1: GBRAP_160_4006 (protein)
# chain: SEEAEKLIKEIKEIFEELKKDIEGLTPEERLTLAKGYAGEILQLAESSKVISDEAVDKIAEILDEFLEELEKNKNAPLEYWKKLIEETLKKIEEVIKEDS
# B2: GBRAP_43_5749 (protein)
# chain: DEELVAGAVEFTLLAAEDPSISPETVLRAFKATLDLIADTGVRLEEELVAAAAAVAKRLSPEQVEALIEHIKELAAASPEVKETFEAAEEVLRAELAKRR
# B3: GBRAP_150_3886 (protein)
# chain: DLETALTIASSALDILEATIEDGPKLLEHALKLTKALVDEVKDFSEELQKLAKEALKKIEEAIKLVKAGGKPEEIKKLLEEAAKLLEELEKLLEKKIEEE
# B4: GBRAP_52_5963 (protein)
# chain: MEARMEALLDELLALRRAGDEAGAEALAREIAETLDDEELRLLGDVLVARIRASDLETAELLLDLAIMLADVLEELGRDPRLASDLLGRAAAAAYALEQA
# B5: GBRAP_83_6915 (protein)
# chain: MKEITVAAVGDHIDEAFDAAIDLKKEGVEKIIVEAIIKPEEVPRLLEAVKRALEAGVNLELEVFLEGATEEEAEEVEKKLKEIAKEAGKEVKVTVEVIEP
# B6: GBRAP_9_7146 (protein)
# chain: MEEMVEKIREVMEDAFEEVREIVPEEVKPLVDELREEALKRFEEVVADKSKTKEEIREAAKELIEEFTERVSEKVSPEIAKMVEAIGLTAKLEIEEIYEE
# B7: GBRAP_11_2904 (protein)
# chain: KKEKLEKLAELLKKAVALLKELLAKGTDDEKLHAEALKVAEEALKLAKEVLDESDVELAEEAVELLKQAKADPANAAQYVQQALAIFSVLEGQVLLKIEE
# B8: GBRAP_96_7096 (protein)
# chain: MLEEAEALVRELIAALDTDPERARALAERLLEFPVEVVTEAIVRVVKDPADAAKLAELLLELGDEKAEEVLLEAAEKAPGDISKAIIDAMQAYEEAKEAA
# B9: GBRAP_184_5075 (protein)
# chain: SVREETIRVENVEEARAKMAALAERVRDHRGDLVVLVEMPEADLEIMRAVLEGLAAILAAGYARRVTVGFDAEVTEEQVDEAVALADRLGVNVVLPLKEE
# B10: GBRAP_125_3111 (protein)
# chain: DMEEVLEALAIVLRALGFDDDEIEEALELARRYGIKGTMIAVALAEGYEEVADLLEKLTEEEVKQALLETAAAIKANPELTPEEVKELLEEVLKKLLAAS
# B11: GBRAP_160_4005 (protein)
# chain: SAEIEALIKEIEELVKETKEWMKGLSPEERLTLARGMVGEIIQLAIDSPAVSDETEDKIAEIGDETIARLEANANASLEVWEKILDDYLEKVKELLKSDE
# B12: GBRAP_11_2908 (protein)
# chain: KKEKLKEAAKLAEKAAKLIEQLIKNGADDKELWAEAEKAAEELLKLAKEYLDESTVELAEYALELLKKAQADPKNAQQYLNEALATVRVILGQILLAIEE
# B13: GBRAP_78_6697 (protein)
# chain: EVEELLEKALELLDQALKLSKQLPEDLRNEVTYHLVEAITDLEEAIEEGADLEELKEALEHLDKAIALVKANDTPLTQPLLKLLTEAKKLLEEAIKKLEE
# B14: GBRAP_125_3109 (protein)
# chain: SEDELLAALRALARALGFSEEEAEEAAELARRFSLRQTLYAIFLAEGEEELADLVEQLTEEQARAALAALAAWLAAHPDATKEEVLAQARAILEAELARA
# B15: GBRAP_9_7186 (protein)
# chain: MQEKKEKILEEVKEELELAIEVAPEEYKELIKEKTEEVLKELEKAVKDENTTLEELLKKLEELFEKLIEIAKKNVPKETYLQIEAILGTAILSAEEIIEE
# B16: GBRAP_26_5464 (protein)
# chain: MEEAFREASDRVDEIAAKLSNPEAAAAVRAEADTILLELEERIEAGEDIEKAVKEAEEEFLKEAREIGKEEGLPEEEIERLEKELSEVFKELEERLKKAK
# B17: GBRAP_160_4038 (protein)
# chain: NEKLEKLAKFAEEVFKEAEELIKGTTVEEAAVIVDVATGEIIMEAVELGIDNDELEDFIDEIGDEAVAYLLAHPDLTEEEIQALVKEAKEKILKKIKEAS
# B18: GBRAP_160_4037 (protein)
# chain: NEKLKKLKKFAEEVFEEAKELVEGTSVEEAAVIIDVAAGEIIMEAVELGIDDDELEDFIDEIGDEAVAYLLAHPDLSEEEIKELIEEAREKVLEKIDEAE
# B19: GBRAP_52_6009 (protein)
# chain: MREELRERLEEALALVRAGRLEEARALVTELVESLDEEELELLIELLAEMAREAAPEDFDAVWTLAELVAEEMRRAGKDEVLADLLEARVAAALYEAEQR
# B20: GBRAP_52_5877 (protein)
# chain: MLEEAVKLLEEAVKAKKEGKEKELKEILKKIVEEFSEETILAAVKKLAEKVLTKSLEEAEAFYETVELLSDILLEAGKSEEIASLMEAIAGATLYTVEQK
# B21: GBRAP_11_2629 (protein)
# chain: KKEILKKKAELAKKLAEKVEKLLKEGVDNEELLKEIEKLLKEIAELTEKYGTEADKSLVEVAKELFEEAKKDKENKEKYLKELLAAAKVLEGDYLLEIEE
# B22: GBRAP_35_5618 (protein)
# chain: MSDEELTDMLVDLIEDATAAVPDVSVETLAAIAASLSRAVRSLAEELAGNAENLRRLADAVEALRDAIERHHGDDPLAQETIAALTATAEEIRARAAASE
# B23: GBRAP_160_4664 (protein)
# chain: SEEIEKLLEEIRELLLETLDWTKDLDPASREALLRAAVGDVLQLLFENPLVTDEVEDYAEEVLEEMREYVLANPDLTDEEREALVDEVVDKIREKILEES
# B24: GBRAP_11_2937 (protein)
# chain: EKEKLKKAQELAKEAQELLKKIQKAGKLDEELLKKAQELLKKAAELAKELGLEEEQKDLELAQELLEEVQKAGKLDETKVAAAQALVFDVAHELEEKLEE
# B25: GBRAP_52_6133 (protein)
# chain: MREELREKVLELLELVKAGKLEEAKKRLLKIAKELSDEELREFAREFAEVVRELPPEDLDAAAELLELAEEALEEAGRPEELISLLIGEGARALYEVEQR
# B26: GBRAP_11_2673 (protein)
# chain: MKEKLLEAAELAEKAAKLVEELIKEGVDNEELLKELKKLLEELKKLAKEYLSKALQKDVEVAEELFKELLEDEENRLEYAEQLLAALRVLEGNLLLEADE
# B27: GBRAP_52_6314 (protein)
# chain: MSERMEELARRLLELMLAGDEEGARALIRELVKTLSEEELLLLAEELARLAKTLDAEGLDALARLLELIEDEMEEEGVDERIIAEIRGIIITAIYEAEQR
# B28: GBRAP_53_6413 (protein)
# chain: AEAEIAALRAEVKATARAAAAADEATLAALVAEIGALLAALKAAGMPDEELTALAEEVARTLRAAGAPDSALVALAGHLAALGLEEATAAVAEEAVEELE
# B29: GBRAP_35_5548 (protein)
# chain: DSDEETAEMLVDTIEDIVEALPDVSEEDRVALAEAALRLARDLVELQPKNKELIKRAIEALERIKEIIEESDLPEEVRERLVREIEELIEELKKILEENE
# B30: GBRAP_35_5549 (protein)
# chain: DSDREIAEMLVDTIEDIVEALPDVSEEDKIALAKAAIRLARDLVELKPKDEELIKRAIEALERIKEILEESDLPEEDKEELIEEIEELIEELKKLLEENK
# Biological target: GABARAP, O95166
# Experiment: median log2 fold change of GCK-ALFA target abundance (FLAG IP / Myc IP barcode read proportion) (log2 ratio); each designed protein is fused to an ALFA-tag nanobody in HEK293 cells to bring the named protein to FLAG-tagged glucokinase (GCK); Myc marks an untargeted standard; higher = target protein stabilised (more abundant)
# Conditions: target protein: 3xFLAG-MCP-GCK-ALFA reporter; HEK293 landing pad (RPLP)
# How it was run: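 HEK293 landing-pad cells received a recombined binder library fused to the ALFA nanobody and were induced with 2 μg mL^−1 doxycycline, then transfected with a plasmid encoding a FLAG-tagged target and a Myc-tagged standard. Lysates were collected after 48 h for anti-FLAG and anti-Myc immunoprecipitation, and the circular RNA barcodes were reverse transcribed, amplified and sequenced. Target abundance for each binder is the median log2 ratio of FLAG to Myc barcode read proportions. Barcodes had to reach a proportion of at least 10^−7 in both replicates, each binder needed at least 3 barcodes per replicate, a pseudocount of 10^−6 was applied, and the two replicates were pooled.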
# GABARAP, O95166, sequence (O95166 whole entry, the tested form may be a part): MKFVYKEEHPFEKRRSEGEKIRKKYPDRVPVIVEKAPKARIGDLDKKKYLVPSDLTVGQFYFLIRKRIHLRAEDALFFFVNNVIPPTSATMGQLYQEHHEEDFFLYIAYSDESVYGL
row,Binder,median log2 fold change
1,B1,-0.00151
2,B2,0.142
3,B3,0.00752
4,B4,-0.635
5,B5,0.19
6,B6,0.209
7,B7,0.354
8,B8,0.123
9,B9,0.0908
10,B10,-0.903
11,B11,0.201
12,B12,0.209
13,B13,0.0855
14,B14,-0.77
15,B15,-0.362
16,B16,0.274
17,B17,-0.621
18,B18,-0.581
19,B19,-0.0383
20,B20,0.168
21,B21,0.182
22,B22,-1.48
23,B23,-0.406
24,B24,0.139
25,B25,0.086
26,B26,0.0764
27,B27,-0.236
28,B28,0.295
29,B29,-0.485
30,B30,-0.761

# Reference: the supplement of paper PMC12632987
